Assay results published in the supplement of paper PMC12067093, “Discovery and optimisation of a covalent ligand for TRIM25 and its application to targeted protein ubiquitination” (Chemical Science, 2025).
The full data set covers some 21,000 targets. This sample favours those with the largest changes.

Target: PYCR1_P32322_95_HIVVSCAAGVTISSIEK (UniProt P32322)
Experiment: probe-labelled cysteine peptide fold change vs DMSO (competition) (log2 fold change); higher = less target engagement (more negative = stronger competition)
Conditions: THP-1, incubation time: 4 h
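Also: competitive chemoproteomic profiling in live THP-1 cells with an iodoacetamide desthiobiotin (IA-DTB) probe, comparing probe-labelled peptide intensities in compound-treated cells against DMSO-treated controls.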

SMILES: CC1Cc2ccccc2N1C(=O)C1CCCN(C(=O)CCl)C1 (mixture of isomers) [TRIM25 ligand 11 (diastereomer mixture)]
- probe-labelled cysteine peptide fold change (10 µM): 0.0152
- probe-labelled cysteine peptide fold change (50 µM): 0.0688
